Screen size: about 270,000 compounds; about 5,800 (2.1%) were called active. About 16% were inconclusive and are not listed. Calls follow the shape of the dose curve; as a rule, active = well fitted inhibition curve with a large enough effect; inconclusive = small, poorly fitted or top-dose-only effect; inactive = flat fitted curve, though single readings scatter. The entries come from a sample that favours actives as a whole.
target: Microtubule-associated protein tau (Homo sapiens) (UniProt P10636); assay: qHTS for Inhibitors of Tau Fibril Formation, Thioflavin T Binding; conditions: recombinant tau K18 P301L (four-repeat tau fragment), heparin-induced fibrillization, ThT fluorescence; series mostly up to 57.4 µM; activity, negative = inhibition: at the top concentration; also: nearly all actives have a fitted effect of over 55% in size
Description: NIH Molecular Libraries Probe Production Network [MLPCN]
NIH Chemical Genomics Center [NCGC]
Assay Provider: Carlo Ballatore, University of Pennsylvania
The microtubule-associated protein tau is an abundant protein in the axons of neurons that stabilizes microtubules. With its ability to modulate microtubule dynamics, tau contributes directly or indirectly, to key structural and regulatory cellular functions. Particularly important is the influence tau exerts on axonal transport, which allows signaling molecules, trophic factors and other essential cellular constituents to travel along the axons. Under pathological conditions, tau becomes sequestered into insoluble aggregates called neurofibrillary tangles. This phenomenon is believed to have pathological consequences by promoting axonal transport deficits that ultimately lead to synaptic dysfunction and neuronal loss. To identify inhibitors of tau aggregation, a heparin-induced tau fibril formation assay was used that employed a recombinantly expressed fragment of tau, K18 (Q242-E372), bearing a P301L mutation (Gustke et al. 1994; Hong et al. 1998). This assay monitors tau fibrillization by Thioflavin T (ThT) fluorescence.
Gustke, N., B. Trinczek, et al. (1994). "Domains of tau protein and interactions with microtubules." Biochemistry 33(32): 9511-22.
Hong, M., V. Zhukareva, et al. (1998).
Li, W. and V. M. Lee (2006).
von Bergen, M., S. Barghorn, et al. (2001). "Mutations of tau protein in frontotemporal dementia promote aggregation of paired helical filaments by enhancing local beta-structure." J Biol Chem 276(51): 48165-74.
NCGC Assay Protocol Summary:
For screening, 2 uL/well human K18 P301L (15 uM unlabeled and 0.24 uM Alexa 594-labeled tau, final concentrations) in reagent buffer (100 mM sodium acetate pH 7) was dispensed into black solid 1536-well plates (Grenier) using a solenoid-based dispenser. Following transfer of 23 nL compound or DMSO vehicle by a pin tool, 2 uL/well heparin (20 uM final concentration) in reagent buffer was added and the plate centrifuged 15 s at 1000 RPM. Plates were incubated 6 hr at 37 C and then 1 uL/well ThT (30 uM final concentration) was added. After a 1 hr ambient incubation, the plates were read by an Envision (Perkin Elmer) to monitor ThT fluorescence (450/8 nm excitation and 510/23 nm emission).
Keywords: NIH Roadmap, MLPCN, MLI, MLSMR, NCGC, qHTS, tau, tauopathies, Alzheimer's disease, fibril, neurodegeneration, aggregation
% is scaled to controls: 0 for no effect and ±100 for the full control effect; potency is read from the fitted curve at half-maximal effect.

Microtubule-associated protein tau (Homo sapiens), sequence (P10636 561-689 P618L limits assumed): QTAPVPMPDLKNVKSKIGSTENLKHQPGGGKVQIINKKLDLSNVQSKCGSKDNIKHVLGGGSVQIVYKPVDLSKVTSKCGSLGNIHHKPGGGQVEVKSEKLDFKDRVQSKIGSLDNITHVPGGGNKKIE

SMILES	activity, negative = inhibition	Potency
CCOc1ccc(/C=N/NC(N)=S)cc1	-8.57% (inactive)	–
Cc1ccc(-c2nnc(SCC(=O)NCc3ccccc3)nc2-c2ccc(C)cc2)cc1	-6.11% (inactive)	–
CC1Cc2cc(S(=O)(=O)CCC(=O)Nc3ccc(F)c(Cl)c3)ccc2N1C(=O)C1CC1 (stereo not given)	1.55% (inactive)	–
Cc1c(/C=N\NC(=O)c2cc3ccccc3o2)c2ccccc2n1C	–	3.55 µM (active)
CC(=O)c1cc(C#N)c(N2CCCCC2)nc1C	0.825% (inactive)	–
CCOc1ccc(/C=N/NC(=O)C(C)Sc2ccccn2)cc1OCC (stereo not given)	-11% (inactive)	–
CCOc1ccccc1N=C1NC(=O)CS1	-1.39% (inactive)	–
COc1ccc(S(=O)(=O)n2nc(C)c(S(=O)(=O)N3CCCCCC3)c2C)cc1	-5.22% (inactive)	–
Cc1c(Cl)cccc1NC(=O)C(=O)NCCc1csc2nc(-c3ccccc3F)nn12	1.36% (inactive)	–
Cc1ccc(/C=C/C(=O)Nc2cc(S(=O)(=O)N3CCCCCC3)ccc2OCC(F)(F)F)o1	9.07% (inactive)	–
CCCN(C(=O)Cn1ncc2c([nH]c3ccc(C)cc32)c1=O)c1ccccc1C	-8.01% (inactive)	–
COc1ccccc1NC(=O)Cn1cnc2ccc(S(=O)(=O)N3CCC(C)CC3)cc2c1=O	9.3% (inactive)	–
Cn1c(=O)oc2cc(S(=O)(=O)CCC(=O)NCCc3ccc(Cl)cc3)ccc21	-5.87% (inactive)	–
COc1ccc(CNC(=O)C2=Cc3cccc(OC)c3OC2)cc1OC	-1.13% (inactive)	–
O=C(/C=C/c1ccc(Cl)c([N+](=O)[O-])c1)c1ccc(O)cc1	–	15.8 µM (active)
O=C(Nc1ccc(F)cc1)N1CCN(c2ccc(F)cc2)CC1	-16.9% (inactive)	–
O=C(O)c1ccccc1C(=O)Nc1ccccc1[N+](=O)[O-]	-2.3% (inactive)	–
COc1ccc(C/C(C)=N/NC(=O)c2cc(C)oc2C)cc1	-14.5% (inactive)	–
O=C(NC1CC(=O)N(c2ccc(Cl)cc2)C1)C1CCCC1 (stereo not given)	-3.22% (inactive)	–
Oc1ccc(N=Nc2nccs2)c(O)c1	–	3.55 µM (active)
O=c1[nH]n(-c2ccc([N+](=O)[O-])cc2)c(=O)c2ccccc12	-17.7% (inactive)	–
COc1cccc(C(=O)Nc2ccc(N3CCCC3)cc2)c1	–	14.1 µM (active)

SMILES	activity, negative = inhibition	Potency
CN1/C(=C\C=C2\N=C(c3ccc(F)cc3)OC2=O)C(C)(C)c2ccccc21	–	28.2 µM (active)
O=[N+]([O-])c1cccc(-c2nnc3c4ccccc4c4ccccc4n23)c1	-15.2% (inactive)	–
CC(C)(C)OC(=O)N1CCC(c2c(C(=O)N3CCc4ccccc4C3)cnn2-c2ccc(F)cc2)CC1	-16% (inactive)	–
CCc1ccc(CNCc2c(C(=O)O)n(Cc3ccc(F)cc3Cl)c3cc(OC)ccc23)cc1	-12.6% (inactive)	–
CN(C)/C=C1/C(=O)Nc2ccccc21	-7.07% (inactive)	–
COCCN(CCOC)C(=S)Nc1ccccc1Cl	1.33% (inactive)	–
CCc1nnc(SCC(=O)Nc2cc(OC)ccc2OC)nc1CC	-13.1% (inactive)	–
COc1ccc2nc(Nc3nc4cc5c(cc4s3)OCCO5)sc2c1	–	3.55 µM (active)
COCCCNC(=O)c1ccc(NC(=O)c2nsc3ccccc23)cc1	-4.75% (inactive)	–
Cc1c(C)n(Cc2ccc(Cl)cc2)c2ccc(C(=O)NCCc3ccc(S(N)(=O)=O)cc3)cc12	-2.45% (inactive)	–
Cc1ccc(NC(=O)Nc2ccccc2)c(Br)c1	0.764% (inactive)	–
COc1cc(OC)c(NC(=O)c2nc(-c3ccncc3)no2)cc1Cl	15.5% (inactive)	–
COc1cc2c(cc1OC)C(COc1ccc(F)cc1)N(C(=O)c1ccccc1F)CC2 (stereo not given)	-8.13% (inactive)	–
COc1ccc(S(=O)(=O)N2CCOCC2)cc1C(=O)Nc1nc2ccccc2s1	-1.15% (inactive)	–
COc1ccccc1C1=Nc2cccc3cccc(c23)N1	–	11.2 µM (active)
CCn1cc(C(=O)NCc2ccc(C)cc2)c(=O)c2cc(S(=O)(=O)N3CCc4ccccc4C3)ccc21	8.86% (inactive)	–
CCOc1ccc(CNC(=O)c2ccc3nc(CC)c(CC)nc3c2)cc1OC	0.219% (inactive)	–
C(=N\Nc1ccc2ccccc2n1)/c1ccc2c(c1)OCO2	–	10 µM (active)
N#Cc1c(NC(=O)CCCl)sc2c1CCCCC2	0.0781% (inactive)	–
CCSC1=C(C#N)C(=O)n2c1cc1c2CCCC1	–	25.1 µM (active)
Cc1ccc(/C=C/C(=O)Nc2ccc([N+](=O)[O-])c(NC(=O)/C=C/c3ccc(C)o3)c2)o1	–	12.6 µM (active)
Cc1ccccc1Nc1c(-c2ccccc2)nc2ncccn12	-8.46% (inactive)	–

SMILES	activity, negative = inhibition	Potency
Cc1ccc(C(=O)NC(=S)Nc2ccccc2C)cc1	1.33% (inactive)	–
O=C(Nc1ccccc1Cl)c1ccc2nsnc2c1	-5.65% (inactive)	–
COc1ccc(-c2nc3ccccc3o2)cc1NC(=O)c1cc([N+](=O)[O-])ccc1N1CCOCC1	-9.81% (inactive)	–
Cc1ccc(C)c(N2CCN(c3ccc4cc(S(=O)(=O)N5CCC(C)CC5)ccc4n3)CC2)c1	0.595% (inactive)	–
CCOc1ccc(CC(=O)NCCc2csc3nc(-c4ccccc4F)nn23)cc1	-7.65% (inactive)	–
C/C(=N\NC(=O)c1ccc(C)cc1)C1C(=O)c2ccccc2C1=O	–	5.01 µM (active)
COc1ccc(CCNC(=O)Cn2c(=O)cc(C(F)(F)F)c3c(C)nn(C)c32)c(OC)c1	-7.4% (inactive)	–
COc1ccc(Cc2nc3ccc(C(=O)NCc4ccccc4C)cc3o2)cc1	-12.9% (inactive)	–
COc1c(O)ccc2c1CN1CCc3cc4c(cc3C1C2)OCO4 (stereo not given)	–	22.4 µM (active)
Cc1ccc2nc(SCc3nnc(-c4ccccc4[N+](=O)[O-])o3)c(C#N)cc2c1	-1.14% (inactive)	–
Cc1cc(C)c([N+](=O)[O-])cc1-c1ccc(/C=N/NC(=O)c2nonc2N)o1	–	5.01 µM (active)
C=CCNc1scc(-c2ccccc2)[n+]1CC=C	-6.04% (inactive)	–
CCOC(=O)CCCNC(=O)COC(=O)/C=C/c1ccc2c(c1)OCO2	–	inactive
COc1cc(-c2noc(-c3ccc(N4CCCC4)c([N+](=O)[O-])c3)n2)cc(OC)c1OC	1.35% (inactive)	–
Cn1ccc2cc(S(=O)(=O)N3CCCC(C(=O)NCc4ccccc4F)C3)ccc21 (stereo not given)	4.83% (inactive)	–
COc1ccc(C)cc1N(C)C(=O)c1c(C)oc2ncnc(N3CCOCC3)c12	-4.51% (inactive)	–
COc1ccc(S(=O)(=O)NCc2cccn2Cc2cccc(C)c2)cc1	10.6% (inactive)	–
COc1ccc(N2CCN(C(=O)CSc3nc4cc(OC)c(OC)cc4cc3C#N)CC2)cc1	-10.6% (inactive)	–
CCCN1C(=O)C(O)(CC(=O)c2ccc(CC)cc2)c2cc(Br)ccc21 (stereo not given)	-7.54% (inactive)	–
CCOC(=O)C1CCCN(S(=O)(=O)c2cc(-c3cc(C)no3)ccc2OC)C1 (stereo not given)	-5.37% (inactive)	–
Cc1noc2ncnc(NCc3ccccc3Cl)c12	-8.51% (inactive)	–

From PubChem BioAssay AID1460 (National Center for Advancing Translational Sciences (NCATS), 2008)
